POLI inh – DNA polymerase iota (human) inhibition | Pol iota fluorescent replication assay, 10 min | 390,000 compounds, 1% hits | Potency, µM (top dose mostly 115 µM), hits mostly inhibitors | AID 588590
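Pol iota at 10 nM preincubated 15 min with compounds at room temperature; reaction started with fluorescent substrate, 50 nM final. Fluorescence read kinetically at 0 and 10 min; buffer-only wells as negative control.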
APEX1 inh – inhibitors of human APE1 endonuclease. P27695. recombinant APE1, TAMRA/BHQ-2 abasic DNA cleavage fluorescence. Potency, µM (series often up to 65.8 µM), hits mostly inhibitors. 350,000 compounds, 0.35% hits. AID 2517; also: nearly all actives have a fitted effect of over 55% in size
Target sequence (P27695 whole entry, looked up): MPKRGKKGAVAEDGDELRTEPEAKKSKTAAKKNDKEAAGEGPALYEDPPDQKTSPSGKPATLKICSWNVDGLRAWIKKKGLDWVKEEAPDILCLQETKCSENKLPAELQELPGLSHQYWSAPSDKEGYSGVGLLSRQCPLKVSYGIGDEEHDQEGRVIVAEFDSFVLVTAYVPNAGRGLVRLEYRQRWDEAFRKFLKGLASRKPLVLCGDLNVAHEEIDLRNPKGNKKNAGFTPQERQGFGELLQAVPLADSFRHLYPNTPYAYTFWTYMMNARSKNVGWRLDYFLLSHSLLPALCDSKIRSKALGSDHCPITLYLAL
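APE1 at 0.75 nM final was preincubated with compound 15 min at room temperature, then 50 nM double-stranded THF abasic-site substrate (5'-TAMRA/3'-BHQ-2) was added. Fluorescence (ex 525/em 598 nm) was read kinetically; third-minus-first read gave activity.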
Pol kappa inh-1 – inhibitors of human DNA polymerase kappa; Q9UBT6; purified Pol kappa, fluorescent DNA synthesis assay, 10 min; Potency, µM (series often up to 107 µM), most hits filed as inhibitors; 400,000 compounds, 0.53% hits; AID 588579
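50 nM final substrate added after 15 min RT preincubation of 10 nM Pol kappa with compound; fluorescence read at 0 and 10 min.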
Pol beta inh – blocks human DNA polymerase beta activity. P06746. Pol beta primer extension/strand displacement, fluorescence kinetic. Potency, µM (top dose mostly 114 µM), usual class: inhibitors. 340,000 compounds, 1.3% hits. AID 485314
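Values derive from four-parameter Hill fits of normalized kinetic data: reads at 0 and 10 min following addition of 50 nM substrate to 10 nM Pol beta preincubated 15 min with compound.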
Pol eta inh-1 – DNA polymerase eta (human) inhibition | Q9Y253 | 390,000 compounds, 1.2% hits | AID 588591 | recombinant Pol eta, fluorescent DNA replication assay | Potency, µM (series often up to 114 µM), usual class: inhibitors
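Pol eta at 10 nM preincubated with compounds 15 min at room temperature; reaction started with fluorescent substrate (50 nM final) and read kinetically at 0 and 10 min.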
L3MBTL1 inh – inhibitors of human L3MBTL1 | 230,000 compounds, 0.66% hits | Potency, µM (series often up to 57.1 µM), actives largely listed as inhibitors | AlphaScreen L3MBTL1–H3K9me1 peptide binding; also: nearly all actives have a fitted effect of over 60% in size
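Read-out is AlphaScreen signal from streptavidin donor and nickel chelate acceptor beads (10 ug/mL final each) bridging L3MBTL1 (50 nM) and biotinylated K9-monomethylated H3(1-15) peptide (75 nM), after 30 min compound exposure at room temperature.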
HEK293 tox – reduces HEK-293 cell viability in GALK counter-screen. AID 2547. HEK-293 viability, ATP luminescence (CellTiter-Glo), 24/48 h. 170 compounds, 10% hits. shares compounds with Pol eta inh-1. Potency, µM (top dose mostly 46.1 µM), hits mostly inhibitors
Pol kappa inh-2 – confirmation of human DNA polymerase kappa inhibitors; shares compounds with Pol eta inh-1; purified Pol-kappa, fluorescent strand-displacement substrate; Potency, µM, usual class: inhibitors; 920 compounds, 76% hits
Pol eta inh-2 – confirmation of human DNA polymerase eta inhibitors; 2,600 compounds, 64% hits; Potency, µM, hits mostly inhibitors; shares compounds with Pol eta inh-1; AID 720502; Pol eta primer extension, TAMRA/BHQ fluorescence, 10 min
Of the large screens only hits and unclear results are named; the others gave an inactive call (follow-up assays come after a bar, where shown). A selection: hits, their analogues and other compounds. The true share with any hit is near 2.5%. Calls follow the shape of the dose curve; as a rule, active = well fitted curve in the direction sought with a large enough effect; inconclusive = small, poorly fitted or top-dose-only effect, or another doubt; inactive = no such curve, though single readings can be large; an effect the other way counts as inactive or inconclusive.

Cc1ccc2c(c1)C(=O)OC(C(=O)Nc1ncc(Cc3ccc(Cl)cc3)s1)C2 (stereo not drawn)	none (no result: APEX1 inh, L3MBTL1 inh)
CC(=O)Oc1cccc(/C=c2\sc3nc(-c4ccco4)nn3c2=O)c1	POLI inh inconclusive, Pol kappa inh-1 inconclusive, Pol beta inh 22µM, Pol eta inh-1 13µM, L3MBTL1 inh inconclusive | Pol eta inh-2 48
Cc1cc(OC(C)C(=O)NC(Cc2c[nH]c3ccc(O)cc23)C(=O)O)c2c(C)c(C)c(=O)oc2c1 (stereo not drawn)	POLI inh inconclusive, Pol beta inh inconclusive, Pol eta inh-1 inconclusive (no result: L3MBTL1 inh) | Pol eta inh-2 inconclusive
CCn1cc(C(=O)O)c(=O)c2cc(F)c(N3CCN(C(=S)Nc4ccccc4OC)CC3)cc21	none
CC(C)(C)n1ncc2c(=O)n(Cc3ccc(Cl)cc3C(F)(F)F)cnc21	none (no result: Pol beta inh, Pol eta inh-1, L3MBTL1 inh)
CC1(C)CC(=O)C2=C(C1)NC(Nc1nc3ccccc3o1)=NC2c1cccc(F)c1 (stereo not drawn)	none (no result: APEX1 inh, Pol beta inh, Pol eta inh-1, L3MBTL1 inh) | HEK293 tox inactive
COc1ccc(C2N=C(Nc3nc4ccccc4o3)NC3=C2C(=O)CC(C)(C)C3)cc1 (stereo not drawn)	none (no result: APEX1 inh, Pol beta inh, Pol eta inh-1, L3MBTL1 inh) | HEK293 tox inactive
CCCCCN(CCCCC)c1ccc(/C=C/c2ccnc3ccccc23)cc1	none (no result: APEX1 inh, Pol beta inh, Pol eta inh-1, L3MBTL1 inh)
O=c1oc2cc(O)c(Cl)cc2c2ccccc12	none
COc1cc2ccccc2cc1C(=O)NC(=S)Nc1ccc(C(=O)O)cc1	Pol eta inh-1 50µM (no result: L3MBTL1 inh) | Pol eta inh-2 inconclusive
Nc1c(Cl)c(Cl)nc(C(=O)OCC(=O)N2CCCC2=O)c1Cl	POLI inh inconclusive, Pol eta inh-1 inconclusive (no result: Pol beta inh)
O=C(CSc1nc(-c2ccccc2)nc2cc(=O)[nH]n12)Nc1ccccc1	POLI inh inconclusive, Pol beta inh inconclusive (no result: APEX1 inh, L3MBTL1 inh)
O=C(Nc1ncc(Cc2ccc(F)cc2)s1)c1ccc2c(c1)CC(c1ccccc1)OC2=O (stereo not drawn)	none (no result: APEX1 inh, L3MBTL1 inh)
Cc1ccc(C(=O)NCCN(C)C)c(C)c1	none
CC1CCCC(NC(=O)CCS(=O)(=O)c2cc3c(cc2Cl)NC(=O)CO3)C1C (stereo not drawn)	none (no result: L3MBTL1 inh)
Cc1cccc(CN2CCC(Oc3ccc(C(=O)N4CCCCC4)cc3)CC2)c1	none (no result: L3MBTL1 inh)
CN1C/C(=C/c2ccc(B(O)O)cc2)C(=O)/C(=C/c2ccc(B(O)O)cc2)C1	none (no result: POLI inh, Pol beta inh, Pol eta inh-1, L3MBTL1 inh)
CC1(C)CC(=O)C2=C(C1)NC(Nc1nc3ccccc3o1)=NC2c1ccccc1 (stereo not drawn)	none (no result: APEX1 inh, Pol beta inh, Pol eta inh-1, L3MBTL1 inh) | HEK293 tox inactive
COc1ccc(-c2nc(SCCOc3ccccc3Cl)n3[nH]c(=O)cc3n2)cc1	none (no result: APEX1 inh, L3MBTL1 inh)
CC(=O)NS(=O)(=O)c1ccc(NC(=O)c2cc(-c3ccc(C)c(C)c3)nc3ccccc23)cc1	Pol beta inh 25µM, Pol eta inh-1 22µM | Pol eta inh-2 76
O=C(O)c1cccc(-n2cccc2C=C2C(=O)c3ccccc3C2=O)c1	POLI inh inconclusive, APEX1 inh inconclusive, Pol beta inh inconclusive, Pol eta inh-1 15.8µM (no result: L3MBTL1 inh) | Pol eta inh-2 75.7
COc1ccccc1CC(Cc1nc2ccccc2[nH]1)c1nc2ccccc2[nH]1 (stereo not drawn)	APEX1 inh inconclusive
CN(C)c1ncc2nc(CCc3ccccc3)c(=O)n(Cc3ccc(F)cc3)c2n1	none (no result: POLI inh, Pol beta inh, Pol eta inh-1, L3MBTL1 inh)

Assay outcomes from PubChem BioAssay.
